Assays:
Settings in all cases: concentration: 1 μM, replicates: in singlicate; n = 1
[1] = tested on: PHKG1
[2] = tested on: PHKG2
[3] = tested on: PIK3C2B
[4] = tested on: PIK3C2G
[5] = tested on: PIK3CA
[6] = tested on: PIK3CB
[7] = tested on: PIK3CD
[8] = tested on: PIK3CG
[9] = tested on: T1, PIK4CB
T1 construct: gene PI4KB

[10] = tested on: PIKFYVE
[11] = tested on: PIM1
[12] = tested on: PIM2
[13] = tested on: PIM3
[14] = tested on: PIP5K1A
[15] = tested on: PIP5K1C
[16] = tested on: PIP5K2B
[17] = tested on: T2, PIP5K2C
T2 construct: gene PIP4K2C

[18] = tested on: T3, PKAC-alpha
T3 construct: gene PRKACA

[19] = tested on: T4, PKAC-beta
T4 construct: gene PRKACB

[20] = tested on: PKMYT1
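Note: KINOMEscan kinase panel screen.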

SMILES | %Inh [1] | %Inh [2] | %Inh [3] | %Inh [4] | %Inh [5] | %Inh [6] | %Inh [7] | %Inh [8] | %Inh [9] | %Inh [10] | %Inh [11] | %Inh [12] | %Inh [13] | %Inh [14] | %Inh [15] | %Inh [16] | %Inh [17] | %Inh [18] | %Inh [19] | %Inh [20]
Cn1ccc2ncnc(Oc3ccc(NC(=O)Nc4ccccc4)cc3)c21 | 0% | 0% | 0% | 22% | 0% | 16% | 0% | 0% | 0% | 21% | 8% | 13% | 22% | 0% | 5% | 5% | 1% | 16% | 17% | 16%
O=c1cc(N2CCOCC2)nc2n(Cc3cccc(Cl)c3Cl)ccn12 [GSK2286295] | 0% | 19% | 22% | 0% | 20% | 98.7% | 89% | 50% | 0% | 0% | 4% | 0% | 5% | 0% | 16% | 2% | 0% | 16% | 5% | 2%
CN(C)CCN(C)C(=O)c1cc(-c2ccncc2)c(-c2ccc(Cl)c(O)c2)o1.Cl.Cl [SB-710397] | 0% | 0% | 0% | 0% | 0% | 18% | 40% | 0% | 7% | 47% | 0% | 0% | 0% | 1% | 67% | 8% | 42% | 9% | 0% | 0%
O=C(Nc1n[nH]c2nc(-c3nccs3)c(Br)cc12)C1CCCC1 [SB-742609] | 0% | 0% | 0% | 0% | 0% | 0% | 0% | 0% | 0% | 0% | 0% | 0% | 0% | 0% | 36% | 0% | 0% | 0% | 0% | 14%
COc1ccccc1-c1ccc2c(NC(=O)C3CC3)n[nH]c2n1 [SB-711239] | 1% | 0% | 0% | 45% | 0% | 25% | 23% | 0% | 0% | 17% | 13% | 0% | 0% | 41% | 53% | 30% | 19% | 6% | 2% | 0%
Cc1nnc(-c2ccc3occ(-c4ccc(S(C)=O)cc4)c3c2)[nH]1 (stereo not drawn) | 15% | 16% | 3% | 17% | 9% | 28% | 0% | 5% | 0% | 17% | 32% | 58% | 35% | 0% | 63% | 35% | 61% | 9% | 0% | 21%

From PMC5540273 (PLoS ONE, 2017)
